These results are taken from PubChem BioAssay AID485297 (National Center for Advancing Translational Sciences (NCATS), 2010).

About 9,100 (2.8%) of roughly 320,000 compounds were called active. Entries that show only a call come without a potency. Not shown: some 3% with an inconclusive outcome. Many of the other results were omitted from the sample, so actives are more common in it than they were. A number with no mark means an inactive call. Calls come from the whole dose curve; as a rule, active = well fitted activation curve with a large enough effect; inconclusive = small, poorly fitted or top-dose-only effect; inactive = no such curve, though single readings can be large or run the other way.
Potency is the fitted concentration of half-maximal effect.

The test is described as follows: qHTS Assay for Rab9 Promoter Activators. Note: nearly all actives have a fitted effect of over 60% in size. The note with it: Huh7 Rab9 promoter-luciferase reporter, luminescence, 24 h; series mostly up to 9.22 µM. Put shortly:
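Stable Rab9-luc Huh7, 1500 cells/well, 2 h settle; cmpd in DMSO, 24 h, 37 °C/5% CO2; luciferase reagent 10 min RT; luminescence.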
For orientation: Quantitative high-throughput screening tests each substance at several concentrations.
Consider `CC(CCc1ccccc1)NC(=O)c1cnc(Cl)c(Cl)c1` (stereo not drawn), for which the activation, negative = inhibition is -1.69% [at 1.84 µM].

Consider `COc1ccc2c(c1OC)C(=O)OC2Nc1nc(-c2ccccc2)cs1` (stereo not drawn), for which the Potency result was “inactive”.

Turning to `Cc1cccc(C)c1OC(=O)CSc1nnc(-c2ccccc2)o1`, the Potency entry is “inactive”.

On to `O=C(COC(=O)c1ccncc1)c1ccccc1`, for which the Potency result is “inactive”.

`Cc1cccc(NC(=O)Nc2ccc(OCc3ccccc3)cc2)n1`: the Potency result was “inactive”.

As to `COC(=O)C1=CN(c2ccc(F)c(F)c2)C=C(C(=O)OC)C1c1ccc([N+](=O)[O-])cc1`, the Potency result is “inactive”.

`CCN(CC(=O)Nc1cc(Cl)ccc1C)C(=O)CSCc1ccccc1`: the Potency entry was “inactive”.

With `CCOc1ccc(NC(=O)CN(C)C(=O)Cn2c(=O)cnc3ccccc32)cc1OCC`, the Potency entry was “inactive”.

`C[C@@H](NC(=O)c1nc[nH]c1C(=O)N1CCN(C(=O)OC(C)(C)C)CC1)c1ccccc1`: the Potency result was “inactive”.

With `Cc1cc(C(=O)OCC(=O)Nc2nnc(C(C)C)s2)c2ccccc2n1`, the Potency result was “inactive”.

`Cc1cccc(-c2oc3ccc(-c4ccc5c(c4)OCO5)cc3c2C#Cc2cncn2C)c1`: the Potency result is “inactive”.

As for `Nc1c(-c2cccc(Cl)c2)cnn1-c1cccc([N+](=O)[O-])c1`, the Potency entry is “inactive”.

With `C/C(=N\NC(=O)c1ccccc1F)c1ccccn1`, the Potency was 0.316 µM (active).

For the compound `Cc1cc(NC(=O)COn2nnc3ccccc32)no1`, the Potency result is “inactive”.

Turning to `Cc1ccc(S(=O)(=O)Nc2nc(CN3CCOCC3)nc3sc(C)c(C)c23)cc1`, the Potency result was “inactive”.

For `CCCn1nc(C(=O)OCc2nc(N)nc(Nc3ccccc3C)n2)c2ccccc2c1=O`, the Potency result is “inactive”.

In the case of `Cc1cc(C(=O)CSc2nc(N)cc(=O)[nH]2)c(C)n1-c1cccc(F)c1`, the Potency result was “inactive”.

As for `O=C(/C(=C/c1cccc(Cl)c1)c1nc2ccccc2[nH]1)c1ccccc1`, the Potency entry was “inactive”.

On to `Cc1ccc2c(CN3CCN(S(=O)(=O)c4ccccc4C(F)(F)F)CC3)cc(=O)oc2c1`, for which the Potency entry was “inactive”.

As to `Cc1ccc(-c2noc(CSc3nnc(-c4cccs4)n3C)n2)cc1`, the Potency result is “inactive”.

In the case of `Cc1c(C(=O)NNC(=O)c2ccncc2)oc2ccccc12`, the Potency result is “inactive”.

Consider `CCn1nc(C(=O)OCC(=O)N2c3ccccc3CC2C)c2ccccc2c1=O` (stereo not drawn), for which the Potency result is “inactive”.

As for `CS(=O)(=O)N1CCc2nc(-c3ccccc3)sc2C1`, the Potency was 1.58 µM (active).

Regarding `Cc1ccc(NC(=O)c2cccc(S(=O)(=O)N3CCCc4ccccc43)c2)nc1`, the Potency entry is “inactive”.

As for `O=C(Nc1nc(-c2cccnc2)cs1)c1ccccc1F`, the Potency is 3.55 µM (active).

In the case of `CCOc1ccc(NC(=O)Nc2cc(C)on2)cc1`, the Potency is 1.12 µM (active).

For the compound `CN(CC(=O)Nc1ccc(OC(F)(F)F)cc1)C(=O)C1CCC1`, the Potency entry was “inactive”.

On to `CCC(=O)Nc1ccc2nn(-c3ccc(F)cc3)nc2c1`, for which the Potency is 0.631 µM (active).
